Assay outcomes as filed in PubChem.
KB-3-1 tox: kills parental KB-3-1 adenocarcinoma cells; KB-3-1 viability, CellTiter-Glo ATP luminescence, 72 h; Potency, µM (series often up to 46.1 µM), hits mostly cytotoxic; hit rate 1.4% among 400,000; note: nearly all actives have a fitted effect of over 60% in size
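Parental KB-3-1 adenocarcinoma cells in phenol-red-free DMEM with 10% FBS were pin-treated with compounds at several concentrations, incubated 72 h at 37 °C, and viability read by CellTiter-Glo luminescence; concentration-effect curves were fitted after normalization.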
HT1080 IDH1KD tx: HT-1080 IDH1 knockdown cell toxicity (counter line); Potency, µM (titrated, usually from 46.1 µM), hits mostly cytotoxic; HT-1080 IDH1 knockdown viability, ATP luminescence, 48 h; hit rate 2% among 360,000
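Using the IDH1-knockdown HT-1080 line run in the same batch and compound series as the NT line, viability after 48 h at 37 °C was determined by CellTiter-Glo luminescence and expressed as % activity.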
KB-V1 cytotox: kills drug-selected multidrug resistant KB-V1 cells; KB-V1 MDR cells viability, CellTiter-Glo, 72 h; Potency, µM (highest dose often 46.1 µM), most hits filed as cytotoxic; hit rate 3.4% among 400,000; note: nearly all actives have a fitted effect of over 60% in size
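Cytotoxicity via CellTiter-Glo luminescence after 72 h compound exposure at 37 degrees C. Cells: drug-selected KB-V1 line, DMEM phenol-red free plus 10% FBS. Compounds tested at multiple concentrations; normalized data fitted to concentration-effect curves.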
HT1080-NT tox: kills 2HG-producing HT-1080-NT fibrosarcoma cells. HT-1080-NT fibrosarcoma viability, CellTiter-Glo ATP luminescence, 48 h. Potency, µM (series often up to 46.1 µM), most hits filed as cytotoxic. hit rate 1.6% among 360,000;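 note: NT is the 2HG producing partner of a matched IDH1 knockdown line; nearly all actives have a fitted effect of over 55% in size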
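Fibrosarcoma NT cells, 750 per well in 5% FBS RPMI, were exposed to compound for 48 hours. Viability: CellTiter-Glo luminescence.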
Numbers stand for hits; - = inactive; ? = inconclusive; . = no result given; [ ] = another dose, or the depositor's remark. This is a sample that favours compounds with a hit; in the whole collection about 5.7% have one here. Calls come from the whole dose curve; as a rule, active = well fitted curve in the direction sought with a large enough effect; inconclusive = small, poorly fitted or top-dose-only effect, or another doubt; inactive = no such curve, though single readings can be large; an effect the other way counts as inactive or inconclusive.

SMILES	KB-3-1 tox	HT1080 IDH1KD tx	KB-V1 cytotox	HT1080-NT tox
O=C(CSc1nnc2scc(-c3ccccc3)n12)NCc1ccco1	-	-	?	-
COc1ccc(-c2[nH]c(-c3ccc(F)cc3)nc2SCC(=O)Nc2ccc(OC)c(OC)c2)cc1	-	.	-	.
COc1ccc(OC)c(NC(=O)CN2C(=O)CC(C)Sc3ccccc32)c1 (stereo unspecified)	-	.	?	.
CCc1ccc(NC(=O)c2cc3c(=O)n(Cc4cccs4)ccc3nc2C)cc1	?	.	-	.
C[C@H](c1ccccc1)N1C[C@H](COCc2ccccc2)Oc2cc(N3CC[C@H](N(C)C)C3)ccc2S1(=O)=O	?	15µM	?	23µM
COc1ccc2c(c1)sc(N)[n+]2Cc1cc(C)cc2cccnc12	4.6µM	5.2µM	4.6µM	?
CCC(NC(=O)Nc1nnc(C(F)(F)F)s1)(C(F)(F)F)C(F)(F)F	10µM	3.7µM	4.1µM	3.3µM
Cc1ccc(N(CC(=O)Nc2cc(Cl)ccc2Oc2ccccc2)S(C)(=O)=O)cc1C	?	-	21µM	-
CCOC(=O)N1CCN(c2ncc3c(n2)CC(c2ccccc2O)CC3=O)CC1 (stereo unspecified)	?	.	18µM	.
COc1cccc(NS(=O)(=O)c2ccc3[nH]cc(C(=O)NCCC(C)C)c(=O)c3c2)c1	?	?	-	12µM
CC1CCCN(S(=O)(=O)c2ccc(C(=O)Nc3nnc(-c4ccco4)o3)cc2)C1 (stereo unspecified)	?	-	7.3µM	-
Cc1onc(-c2c(F)cccc2Cl)c1C(=O)NC1CCCCCC1	-	-	-	-
Cc1cccc(NC(=O)c2cc(NC(=O)C3CCCCC3C(=O)O)ccc2N2CCCCC2)c1 (stereo unspecified)	-	-	-	-[9.24 µM]
COc1cc(Cc2ccc(N)c(OC)c2)ccc1N	-	-	-	-
CNc1snc(C)c1C(=O)OCC(=O)N(C)c1ccccc1	-	-	-	-
CC(C)CNc1ncnc2nc[nH]c12	-	.	-	.
O=[N+]([O-])c1cc(-c2nc(-c3ccccc3)no2)ccc1NCCc1ccccc1	-	.	-	.
CCCOc1ccc(-c2nonc2NC(=O)c2cc(OC)c(OC)c(OC)c2)cc1OCCC	-	.	-	.
Oc1ccc2ccccc2c1-c1sc(Nc2ccccc2)n[n+]1-c1ccc(F)cc1	-	-	-	-
CC1=C(C(=O)Nc2ccccc2C)C(c2cccs2)NC(=S)N1 (stereo unspecified)	-	-	-	-
OCCN1CCN(CC#CCn2c3ccccc3c3ccccc32)CC1	-	?	-	21µM
O=C(N/N=C/c1ccc(Cl)cc1Cl)c1n[nH]c2c1CCCC2	5.2µM	6.5µM	?	8.2µM
CCOCCCNc1nc2c(c(=O)n(C)c(=O)n2C)n1CCCc1ccccc1	-	-	-	-
Cc1cccc(C(=O)Nc2nnc(S(=O)(=O)N(C)Cc3ccc(Cl)cc3)s2)c1	-	.	-	.
O=S(=O)(c1ccc2c(c1)OCCO2)N1CCN(c2nc(-c3ccccc3)nc3ccccc23)CC1	.	-	.	-
SMILES	KB-3-1 tox	HT1080 IDH1KD tx	KB-V1 cytotox	HT1080-NT tox
CCOC(=O)c1scc(-c2ccc(C)cc2)c1S(=O)(=O)N1CCN(c2ccccc2F)CC1	-	.	-	.
COc1ccc(CCN(C(=O)C(F)(F)F)C(C(=O)NC2CCCCC2)c2ccc(C)s2)cc1OC (stereo unspecified)	-	-	-	-
COc1ccc(COCC(O)CN2CCN(S(=O)(=O)c3c(F)cccc3F)CC2)cc1OC (stereo unspecified)	-	-	13µM	-
COc1ccccc1NC(=S)N(Cc1ccco1)Cc1cc2ccc(C)c(C)c2[nH]c1=O	0.92µM	?	1.8µM	?
O=C(Cn1c(-c2cccs2)cc2ccccc21)NCc1ccccc1Br	-	.	-	.
COc1ccc(NC(=O)c2cc3n(n2)C(C(F)(F)F)CC(c2ccc4c(c2)OCO4)N3)cc1OC (stereo unspecified)	-	?	16µM	-
Cc1cccc(C(=O)OCC(=O)c2c(C)[nH]c3ccccc23)c1O	-	-	-	-
CCCc1noc(-c2ccc(NCc3ccc(C)cc3)c([N+](=O)[O-])c2)n1	-	.	-	.
CCOCCOC(=O)c1[nH]c2c(c1C)C(=O)CC(c1cc(OC)c(OC)c(OC)c1)C2 (stereo unspecified)	?	-	-	-
CC(C)N1CCN(S(=O)(=O)c2ccccc2)c2ccccc21	-	-	?	-
CN1CCN(C=NC2=NN(c3cccc(C(F)(F)F)c3)CC2)CC1	?	-	10µM	-
Cc1c(NC(=O)/C(C#N)=C/c2ccc(-c3ccc(Cl)c(Cl)c3)o2)c(=O)n(-c2ccccc2)n1C	-	-	-	-
Cc1oc2c(c1C(=O)NCc1cccnc1)C(=O)c1ccccc1C2=O	?	2.6µM	2.6µM	4.1µM
O=C(CSc1nc(-c2ccccc2)cs1)N1CCN(C(=O)c2ccco2)CC1	-	-	18µM	-
CC(C)(Oc1ccc(Cl)cc1)C(=O)N(Cc1ccccc1)c1ccccn1	-	-	15µM	-
O=C(c1c(O)c2ccccc2oc1=O)C1CCCCC1	?	?	15µM	?
CC(=O)c1ccc(OCCCC(=O)Nc2cccc(S(=O)(=O)N3CCCCC3)c2)cc1	.	-	.	-
O=C(CCNS(=O)(=O)c1cccc2nonc12)N1CCN(c2cccc(Cl)c2)CC1	-	-	10µM	-
CC(CCc1ccccc1)NC(=O)c1ccc(NC(=O)c2cccc(Br)c2)cc1 (stereo unspecified)	-	-	2.1µM	-
CCS(=O)(=O)N1Cc2ccccc2CC1C(=O)N1CCN(c2ccccc2)CC1 (stereo unspecified)	-	-	10µM	-
Cc1ccc(C(=O)NNc2cc(N3CCCC3)nc(N3CCCC3)n2)cc1	-	-	1.5µM	-
CC(C)c1ccc(NS(=O)(=O)c2ccc3nc(-c4ccccc4)[nH]c3c2)cc1	-	.	-	.
COc1ccc(CCNC(=O)C(=O)NCC(c2ccco2)S(=O)(=O)c2ccc(F)cc2)cc1 (stereo unspecified)	-	.	-	.
Cc1ccc(C)c(N2CCN(c3c(CN4CCCC4)c(=O)oc4ccccc34)CC2)c1	-	.	-	.
COc1ccccc1C(=O)NCCC(=O)N1CCN(S(=O)(=O)c2ccc(Cl)cc2)CC1	-	-	-	-
SMILES	KB-3-1 tox	HT1080 IDH1KD tx	KB-V1 cytotox	HT1080-NT tox
CCCCNC(=O)[C@@H]1CC=C[C@@H]2CCN(C3CCCCC3)C(=O)[C@@H]21	-	.	?	.
O=C(N/N=C/c1ccccc1O)C(=O)N1CCCCCC1	?	8.2µM	-	?
CCOC(=O)[C@]12CCCC=C1N(Cc1ccc3c(c1)OCO3)C(=O)[C@H](CC(=O)N1CCC(c3ccccc3)CC1)C2	?	?	23µM	?
CC(=O)Nc1cccc(OCCCOc2cccc([N+](=O)[O-])c2)c1	-	-	9.2µM	-
Cc1ccc2nc(SCC(=O)Nc3cc(C(F)(F)F)ccc3N3CCOCC3)[nH]c2c1	0.82µM	1.03µM	?	?
COc1cc(OC)c(NC(=O)C(C)n2nc(-c3ccc(C)c(C)c3)ccc2=O)cc1Cl (stereo unspecified)	-	.	-	.
